According to PubChem BioAssay AID1508622 (National Center for Advancing Translational Sciences (NCATS), 2021):
A number with no mark means an inactive call. The call rests on the fitted dose curve; in most records, active means well fitted activation curve with a large enough effect; inconclusive means small, poorly fitted or top-dose-only effect; inactive means no such curve, though single readings can be large or run the other way.

Experiment: Confirmatory qHTS for Identification of Small Molecule Activators of Huntingtin-Antisense Promoter Activity
Conditions: HEK293 HTT-AS promoter firefly luciferase reporter, 24 h; series mostly up to 57.5 µM; activity change, positive = activation: at the top concentration
In short: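 2,500 luciferase reporter HEK293 cells/well; 24 h culture; cpds up to 57.5 uM final, PTC124 50 uM ctrl; 24 h, 37C; Dual-Glo FLuc reagent, 10 min RT; lum. Norm.: vehicle 0%, zero RLU -100%.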
For `COc1ccc(CCNC(=O)c2ccc3nc(Cc4ccccc4)oc3c2)cc1OC`, the “activity change, positive = activation” value was -33.4%. With `O=C(Nc1cccc(Cl)c1)C1CCCN(c2nn3cc(-c4ccc(F)cc4)nc3s2)C1` (stereo not given) the “activity change, positive = activation” value was -64.6%. In the case of `CCOC(=O)c1cc(-c2ccc(F)cc2)n(CCC(=O)NCCc2ccc(C)cc2)c1C`, the “activity change, positive = activation” value is reported as -9.24%. For `Cc1ccc(NC(=O)C2CCN(S(=O)(=O)c3ccc4[nH]c5c(c4c3)CCCCC5)CC2)cc1`, the “activity change, positive = activation” value was -23.1%. With `CC(=O)N1CCCc2cc(S(=O)(=O)N(C)CC(=O)Nc3ccc(Cl)cc3C)ccc21` the “activity change, positive = activation” value was -44.5%. For `CCCN(C(=O)COc1cc(=O)n(CC)c2ccccc12)c1ccc(C(C)C)cc1`, the “activity change, positive = activation” value was -11.8%. In the case of `O=C(Nc1ccc(Br)cc1)c1ccc(Br)c(S(=O)(=O)N2CCCCC2)c1`, the “activity change, positive = activation” value is reported as -81.9%. With `O=C(NCCCN1CCN(c2ccccc2)CC1)c1ccc2nc(CCc3ccccc3)oc2c1` the “activity change, positive = activation” value was -82.1%. In the case of `COc1ccccc1N1CCN(C(CNC(=O)C(=O)NCCc2ccccc2)c2cccnc2)CC1` (stereo not given), the “activity change, positive = activation” value is reported as -46.1%. With `O=S(=O)(c1ccc(-c2csc(=Nc3ccc(OC(F)(F)Cl)cc3)n2CCCO)cc1)N1CCCC1` the “activity change, positive = activation” value was -71.2%. For `CCc1ccc(CNC(=O)c2cccc(-n3c(C)nc4cccnc43)c2)cc1`, the “activity change, positive = activation” value was -56.2%. With `Cc1ccc(-c2nc(S(=O)(=O)c3ccccc3)c(SCC(=O)NC3CCCCC3)o2)cc1` the “activity change, positive = activation” value was -23.6%. For `COc1ccc(C2c3c(-c4c(C)cc(C)cc4O)n[nH]c3C(=O)N2Cc2ccco2)cc1` (stereo not given), the “activity change, positive = activation” value was -38.1%. With `CCc1ccccc1N(C)C(=O)C1CCCN(c2ncnc3c2nc2n3CCCCC2)C1` (stereo not given) the “activity change, positive = activation” value was -45.1%. In the case of `CCc1cccc(C)c1NC(=O)COCc1cc(-c2ccc3c(c2)OCO3)on1`, the “activity change, positive = activation” value is reported as -92%.
